Data published in PubChem BioAssay (NCATS).
Results filed as inconclusive are left out. Entries that show only a call come without a potency. Activity calls are given as the source filed them. Calls come from the whole dose curve; as a rule, active = well fitted inhibition curve with a large enough effect; inconclusive = small, poorly fitted or top-dose-only effect; inactive = flat fitted curve, though single readings scatter.

What follows are compounds tested against Calcium and integrin-binding protein 1 (Homo sapiens) (UniProt Q99828) (assay: Primary qHTS for Identification of Calcium Integrin Binding Protein 1 (CIB1) Competitor (AID 1508620;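 note: GST tagged CIB1 binding a fluorescein labelled alphaIIb integrin peptide tracer; top concentration of the series differs between compounds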)). Settings: CIB1-GST / FITC-alphaIIb peptide fluorescence polarization; series mostly up to 114 µM.
Text: Assay Provider: Ulhas P. Naik, PhD Sidney Kimmel Medical College Thomas Jefferson University, Philadelphia, PA Primary function of platelets is to maintain hemostasis. At the site of vascular injury, platelets adhere to adhesive proteins such as collagen and von Willebrand factor. Adherent platelets are activated and generate soluble platelet agonists such as thrombin, ADP and thromboxane A2. Following exposure of circulating platelets to these agonists, results in platelet shape change, granule secretion and activation of platelet integrin alphaIIb-beta3. Ligand binding to activated integrin alphaIIb-beta3 triggers outside-in signaling, leading to platelet aggregation, stabilization of platelet plug, and clot retraction. Upon atherosclerotic plaque rupture also causes platelet plug formation, which underlies a number of cardiovascular diseases such as myocardial infraction and stroke. A number of anti-platelet drugs such as aspirin, clopidogrel, prasugrel, vorapaxar, and eptifibatide are currently available to prevent the thrombotic complications. However, these anti-platelet agents have several limitations including inherent variability in individual responses, developing resistance, and serious bleeding side effects. For these reasons they are not suitable for long-term protection. Based on the experiences with current anti-platelet drugs, it appears that the most useful therapeutic approach is to intersect the secondary responses such as integrin outside-in signaling or recruitment of platelets by TxA2 and secreted ADP. Compounds, which can largely preserve the primary hemostatic function of platelets but inhibit secondary response will be most desired therapeutic agents for treatment of cardiovascular disease. CIB1 is a calcium integrin binding protein, which specifically interact with the alphaIIb subunit of integrin alphaIIb-beta3. Binding of CIB1 to alphaIIb regulates the outside-in signaling in platelets, which is needed for thrombus stabilization and thrombus growth. […] Therefore, we propose that discovery of a small molecule that can prevent the association of CIB1 and alphaIIb-beta3 will be a potential anti-platelet agent that can block the thrombus formation without undue effect on hemostasis. Reference: [1] Naik MU, Nigam A, Manrai P, et al. CIB1 deficiency results in impaired thrombosis: the potential role of CIB1 in outside-in signaling through integrin alpha IIb beta 3. J Thromb Haemost.
PROTOCOL TABLES SEQUENCE No. (1, 2, 3, etc.); […] (e.g., Cells, Incubation, Reagent, etc.); VALUE and DESCRIPTION. 1; Reagent; 3 uL; Protein or buffer (4/3x) 2; Compound; 46 nL; Control inhibitor / compound library 3; Time; 15 min; Room temperature incubation 4; Reagent; 1 uL; Fluorescent labeled peptide (4x) 5; Time; 1000 rpm; Centrifuge 6; Time; 15 min; Room temperature incubation 7; Detection; Ex 480/ Em 540; ViewLux Fluorescence Read NOTES (numbers refer to sequence above) 1; Protein Mixture: C1B1-GST (final concentrations of 1 uM). […] 3; Room temperature incubation. 4; Fluorescent Labeled Peptide: FITC-aIIb (final concentration of 100 nM). Sequence of alphaIIb peptide: Acetyl-[…]-FITC (purity is 95.83%). 5; Centrifuge 1000 rpm (164 g) for 15 seconds. 6; Room temperature incubation. 7; ViewLux Fluorescent Polization Read: excitation = 480(20) / emission = 540(25) S and P; FITC Dichroic mirror.

Sequence of Calcium and integrin-binding protein 1 (Homo sapiens) (Q99828 whole entry, looked up): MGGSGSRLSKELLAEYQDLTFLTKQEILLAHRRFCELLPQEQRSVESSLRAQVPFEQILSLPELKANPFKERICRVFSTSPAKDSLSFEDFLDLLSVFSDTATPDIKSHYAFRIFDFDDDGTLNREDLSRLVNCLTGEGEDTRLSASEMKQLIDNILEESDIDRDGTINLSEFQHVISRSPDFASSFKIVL

SMILES | Potency
CSc1ccccc1-c1ncc(C)c(NCc2ccc(-c3cccnc3)cc2)n1 | inactive
N#Cc1ccc(-c2ccc(-c3nc4ccccc4c(=O)[nH]3)o2)cc1 | inactive
N#Cc1ccc(C[C@@H](NS(=O)(=O)c2ccc(C(=O)O)cc2)C(=O)O)cc1 | inactive
O=C1Nc2ccccc2C1Cc1cc(Cl)c(O)c(Cl)c1 (stereo not given) | inactive
O=C(O)c1cccc(-c2noc(-c3ccccc3C(F)(F)F)n2)c1 | inactive
O=C(O)c1ccc(S(=O)(=O)N[C@H](Cc2ccccc2)C(=O)O)cc1 | inactive
COc1ccc(C(=O)NCC(=O)OC(C(=O)Nc2cc(C(F)(F)F)ccc2Cl)c2ccccc2)cc1OC (stereo not given) | inactive
CC1(C)CC(=O)C2=C(C1)NC(Nc1nc3ccccc3o1)=NC21CCCCC1 | inactive
O=C1CCc2cc(S(=O)(=O)Nc3ccc(F)cc3)ccc2N1 | inactive
CC(=O)c1c(C)[nH]c(C(=O)Nc2ccc(OCCCN(C)C)c(S(=O)(=O)Nc3ccc(Br)cc3)c2)c1C | inactive
CC(=O)NC(c1cc(Cl)c2ccccc2c1O)C(C)C (stereo not given) | inactive
COc1ccc(-c2ccc(=O)n(CC(=O)NCCc3ccccc3)n2)cc1OC | inactive
Cc1cc2c(s1)c1cnn(Cc3c(F)cccc3F)c(=O)c1n2C | inactive
O=C1NC(=O)/C(=C/c2cccn2-c2ccc(P(=O)(O)O)cc2)N1 | inactive
NC(=O)C1CCN(c2ncc(-c3ccc4c(c3)OC(F)(F)O4)s2)CC1 | inactive
O=C(OCc1c(-c2ccccc2)no[n+]1[O-])c1ccccc1 | inactive
CCCCNc1nc(C)nc2c1nc(C)n2CCC | inactive
Oc1c(CN2CCCCC2)cc(COCc2ccccc2)c2cccnc12 | inactive
COC(=O)[C@H](Cc1ccc(O[S+](=O)([O-])c2cccc3cnccc23)cc1)N(C)[S+](=O)([O-])c1ccc2cnccc2c1 | inactive
COc1cc(OC)cc(C2=Nn3c(nnc3-c3ccccc3OC)SC2)c1 | inactive

SMILES | Potency
Cc1ccc(OCCn2c(CCNC(=O)c3ccc(C(C)(C)C)cc3)nc3ccccc32)cc1 | inactive
Cc1ccc(-c2cc(C(=O)O)c3cccc(C)c3n2)cc1C | inactive
COc1ccc(C2Nc3cccc(OC)c3C(=O)N2Cc2ccco2)cc1COc1c(C)cc(NC(C)=O)cc1C (stereo not given) | inactive
Cc1ccc(OCCn2c(CCNC(=O)c3cccc(C(F)(F)F)c3)nc3ccccc32)cc1 | inactive
O=C(/C=C/c1cccnc1)Nc1cccc([S+](=O)([O-])Nc2ccccc2F)c1 | inactive
CC(=O)c1ccc(N2CCN(S(=O)(=O)c3ccc4c(c3)CCCN4C(C)=O)CC2)cc1 | inactive
Oc1ccc(CNc2ccccc2C(F)(F)F)c2cccnc12 | inactive
CC(=O)c1ccc(N2CCN(S(=O)(=O)c3ccc4[nH]c(=O)[nH]c4c3)CC2)cc1 | inactive
COc1ccccc1C1N=C(Nc2nc3ccccc3o2)NC2=C1C(=O)CCC2 (stereo not given) | inactive
CCCCN1C(=O)c2ccccc2C1=O | inactive
Cc1cccc(-c2csc(N3CCC(C(N)=O)CC3)n2)c1 | inactive
Cc1ccc(NS(=O)(=O)c2ccc3c(c2)CC(=O)N3)cc1C | inactive
N#Cc1cccnc1SC1=NS(=O)(=O)c2ccccc21 | inactive
COc1ccc(C(=O)c2ccc(-c3no[n+]([O-])c3C#N)cc2)cc1 | inactive
O=S(=O)(c1c(F)cccc1F)C1CCN(S(=O)(=O)c2ccc3c(c2)OCCO3)CC1 | inactive
COc1ccc(-c2nc3ccccc3c(=O)n2Cc2ccco2)cc1COc1ccc(NC(C)=O)cc1 | inactive
FC(F)(F)c1ccccc1-c1nc(NCc2ccc(-c3ccccc3)cc2)c2ccccc2n1 | inactive
O=C(Nc1ncc(Cc2cccc(C(F)(F)F)c2)s1)c1ccc(-c2cccc([N+](=O)[O-])c2)o1 | inactive
NC(=O)C1CCN(c2nc(-c3ccc4occc(=O)c4c3)cs2)CC1 | inactive
COc1ccc(C2Nc3ccccc3C(=O)N2Cc2cccc3ccccc23)cc1COc1ccc(NC(C)=O)cc1 (stereo not given) | inactive
